These results are taken from PubChem BioAssay.

Each structure is given as a SMILES string. For part of these data: Potency and affinity values are given separately. Active and inactive are the calls of the source.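 How the source made its calls, unless noted: active means fitted half-maximal concentration within 10 nM to 100 µM, steepness 0.5 to 2, significant signal drop, low assay interference; inactive means the rest.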

Assay [1] concerns the target Cell division control protein 42 homolog (Homo sapiens) (UniProt P60953). Nature of the assay: activated mutant Cdc42 GTP-binding inhibitors, dose response, biochemical, multiplex bead flow cytometry, Bodipy-FL-GTP (AID 1333;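 active means fitted half-maximal concentration within the tested dose range, moderate curve steepness, a statistically real signal drop, and little compound fluorescence or tag-binding interference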).
For assay [2] the target is unchanged. Nature of the assay: wildtype Cdc42 GTP-binding inhibitors, dose response, biochemical, multiplex bead flow cytometry, Bodipy-FL-GTP (AID 1334;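 active means fitted half-maximal concentration within the tested range, moderate curve steepness, significant signal drop, and little compound fluorescence or bead-linkage interference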). The conditions noted are these: bead-based flow cytometry, Bodipy-FL-GTP binding to GST-Cdc42; at 100 µM (top of the series) unless noted.
Assay [3] addresses GTPase HRas (Homo sapiens) (UniProt P01112). In words: inhibitors of GTP binding to wildtype Ras, dose response, biochemical, multiplex bead flow cytometry (AID 1335). The conditions noted are these: bead-based flow cytometry, Bodipy-GTP binding to GST-Ras; at 100 µM (top of the series) unless noted. On the technique in general: Flow cytometry measures light scatter and fluorescence of single cells or particles in a stream.

Assay [4] relates to Ras-related protein Rab-7a (dog), GTP binding. Nature of the assay: Rab7 GTP binding inhibitors, potency, dose response, biochemical, wildtype, multiplex bead flow cytometry (AID 1336; call rule not given here).
Assay [5] has as its target Ras-related C3 botulinum toxin substrate 1 (Homo sapiens) (UniProt P63000). In words: wildtype Rac1 GTP binding inhibitors, dose response, biochemical, multiplex bead flow cytometry (AID 1340;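 active means dose curve with midpoint inside tested range, moderate steepness, plateau gap beyond fit error, low compound glow and bead-link interference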). The conditions noted are these: GST-Rac1 beads, Bodipy-FL-GTP binding; at 100 µM (top of the series) unless noted.
The target of assay [6] is GTPase HRas (Homo sapiens) (UniProt P01112). In words: activated Ras mutant GTP binding inhibitors, dose response, biochemical, multiplex bead flow cytometry (AID 1341;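 active means dose-response curve with midpoint inside the tested range, moderate steepness, significant amplitude and little compound fluorescence or bead-attachment interference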;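 further: GST-tagged constitutively activated Ras mutant immobilized on beads and multiplexed with other GTPases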).
Chain of GTPase HRas (Homo sapiens) (P01112 whole entry, looked up): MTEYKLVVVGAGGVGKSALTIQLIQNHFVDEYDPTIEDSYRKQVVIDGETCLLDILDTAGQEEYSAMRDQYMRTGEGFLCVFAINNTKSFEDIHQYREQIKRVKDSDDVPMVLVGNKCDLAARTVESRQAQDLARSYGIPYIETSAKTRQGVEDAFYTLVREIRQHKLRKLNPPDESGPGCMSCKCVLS

Chain of Cell division control protein 42 homolog (Homo sapiens) (P60953 whole entry, looked up): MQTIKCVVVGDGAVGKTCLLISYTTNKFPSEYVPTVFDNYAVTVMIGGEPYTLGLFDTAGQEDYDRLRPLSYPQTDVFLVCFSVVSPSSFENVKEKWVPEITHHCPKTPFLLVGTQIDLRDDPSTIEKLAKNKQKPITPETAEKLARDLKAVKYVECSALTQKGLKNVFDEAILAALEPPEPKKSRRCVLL

Consider `O=c1[nH]c(N/N=C\c2ccc3c(c2)OCO3)nc2ccccc12`, for which the compound was classed as inactive in assay [1], in assay [4] and in assay [6]. In assay [2], the fluorescence, percent of control (lower = inhibition) came to 80.8%. This compound yielded a GTP binding, percent of control in assay [3] of 118%. This compound also came in with a GTP binding signal, raw median fluorescence (lower = inhibition) (MCF (arbitrary fluorescence units)) in assay [5] of 202.

Regarding `COc1ccc(/C=N/NC(=O)c2cccnc2)cc1Cn1nc([N+](=O)[O-])c(Br)c1C`, the compound was classed as inactive in assay [1], in assay [4] and in assay [6]. In addition, the fluorescence, percent of control (lower = inhibition) in assay [2] is 31.2%. This compound also returned a GTP binding, percent of control in assay [3] of 67%. Moreover, the GTP binding signal, raw median fluorescence (lower = inhibition) (MCF (arbitrary fluorescence units)) in assay [5] was 153.

For the compound `COc1cc2[nH]c(=S)nc(NCCc3ccc(C)cc3)c2cc1OC`, the call in assay [1], in assay [4] and in assay [6] was inactive. In addition, the fluorescence, percent of control (lower = inhibition) in assay [2] was determined as 26.6%. In assay [3], this compound gave a GTP binding, percent of control of 59.9%. Also, the GTP binding signal, raw median fluorescence (lower = inhibition) (MCF (arbitrary fluorescence units)) in assay [5] was found to be 125.

As for `Cc1ccc2nc(CSc3nc(C)cc(C)c3C#N)[nH]c2c1`, the result in assay [1], in assay [4] and in assay [6] was inactive. In addition, the fluorescence, percent of control (lower = inhibition) in assay [2] was 35.3%. Further, in assay [3], the GTP binding, percent of control was determined as 77.6%. This compound also returned a GTP binding signal, raw median fluorescence (lower = inhibition) (MCF (arbitrary fluorescence units)) in assay [5] of 242.

For the compound `N#Cc1ccc2ccn(CC(=O)N3CCCc4ccccc43)c2c1`, the call in assay [1], in assay [4] and in assay [6] was inactive. Also, in assay [2], the fluorescence, percent of control (lower = inhibition) is 40%. The compound also displayed a GTP binding, percent of control in assay [3] of 89.5%. In addition, the GTP binding signal, raw median fluorescence (lower = inhibition) (MCF (arbitrary fluorescence units)) in assay [5] came out at 351.

Consider `Clc1ccc(CN(Cc2ccc(Cl)cc2)c2nn[nH]n2)cc1`, for which the call in assay [1], in assay [4] and in assay [6] was inactive. In addition, the fluorescence, percent of control (lower = inhibition) in assay [2] is 28.2%. The same compound gave a GTP binding, percent of control in assay [3] of 85%. Besides, the GTP binding signal, raw median fluorescence (lower = inhibition) (MCF (arbitrary fluorescence units)) in assay [5] was determined as 246.

On to `COc1cc(/C=N/NC(=O)CN(Cc2ccccc2)S(=O)(=O)c2ccc3c(c2)OCCO3)ccc1O`, for which the compound was called inactive in assay [1], in assay [4] and in assay [6]. The fluorescence, percent of control (lower = inhibition) in assay [2] was 40.1%. In assay [3], this compound displayed a GTP binding, percent of control of 52.5%. This compound registered a GTP binding signal, raw median fluorescence (lower = inhibition) (MCF (arbitrary fluorescence units)) in assay [5] of 126.

Turning to `COc1ccccc1-n1cc([C@@H]2C[C@H]3CN(c4ccccc4)C(=O)[C@]34CCCN24)cn1`, the call in assay [1], in assay [4] and in assay [6] was inactive. Besides, in assay [2], the fluorescence, percent of control (lower = inhibition) was found to be 71.8%. Moreover, in assay [3], the GTP binding, percent of control stood at 119%. In assay [5], this compound gave a GTP binding signal, raw median fluorescence (lower = inhibition) (MCF (arbitrary fluorescence units)) of 293.

For the compound `CN1CCN(c2ccccc2NC(=O)c2ccc(-c3cccc([N+](=O)[O-])c3)o2)CC1`, the result in assay [1], in assay [4] and in assay [6] was inactive. In assay [2], the fluorescence, percent of control (lower = inhibition) is 40.2%. In assay [3], this compound returned a GTP binding, percent of control of 93.9%. The compound also showed a GTP binding signal, raw median fluorescence (lower = inhibition) (MCF (arbitrary fluorescence units)) in assay [5] of 308.

On to `COc1cc(N2CCCC2)c(OC)cc1/C=C(/C#N)c1ccc(Br)cc1`, for which the call in assay [1], in assay [4] and in assay [6] was inactive. Moreover, the fluorescence, percent of control (lower = inhibition) in assay [2] is 104%. Moreover, the GTP binding, percent of control in assay [3] was determined as 117%. Besides, the GTP binding signal, raw median fluorescence (lower = inhibition) (MCF (arbitrary fluorescence units)) in assay [5] was found to be 258.

As to `CC(C)(C)c1ccc(OCCSc2nc3ccccc3n2CC(=O)O)cc1`, the outcome in assay [1], in assay [4] and in assay [6] was inactive. Moreover, the fluorescence, percent of control (lower = inhibition) in assay [2] came out at 52.3%. The same compound had a GTP binding, percent of control in assay [3] of 87.1%. In assay [5], the GTP binding signal, raw median fluorescence (lower = inhibition) (MCF (arbitrary fluorescence units)) stood at 35.4.

For the compound `Cc1ccc(-c2noc(CN3C(C)CCCC3C)n2)cc1` (stereo unspecified), the call in assay [1], in assay [4] and in assay [6] was inactive. The fluorescence, percent of control (lower = inhibition) in assay [2] came out at 51.1%. Moreover, in assay [3], the GTP binding, percent of control stood at 62.9%. Besides, in assay [5], the GTP binding signal, raw median fluorescence (lower = inhibition) (MCF (arbitrary fluorescence units)) was determined as 216.

Regarding `CCOC(=O)N1CCC(NC(=O)c2ccc3nc4ccccc4c(=O)n3c2)CC1`, the call in assay [1], in assay [4] and in assay [6] was inactive. Also, the fluorescence, percent of control (lower = inhibition) in assay [2] is 97.6%. This compound also returned a GTP binding, percent of control in assay [3] of 122%. Further, the GTP binding signal, raw median fluorescence (lower = inhibition) (MCF (arbitrary fluorescence units)) in assay [5] came out at 152.

On to `Cn1cc([C@@H]2C[C@H]3CN(Cc4cccc(Cl)c4)C(=O)[C@]34CCCN24)c2ccccc21`, for which the call in assay [1], in assay [4] and in assay [6] was inactive. Also, the fluorescence, percent of control (lower = inhibition) in assay [2] was 61.3%. The compound also gave a GTP binding, percent of control in assay [3] of 111%. Also, the GTP binding signal, raw median fluorescence (lower = inhibition) (MCF (arbitrary fluorescence units)) in assay [5] is 276.

For the compound `CCN(CC)S(=O)(=O)c1ccc2oc(C(=O)N3CCc4ccccc4C3)c(C)c2c1`, the result in assay [1], in assay [4] and in assay [6] was inactive. Also, in assay [2], the fluorescence, percent of control (lower = inhibition) was found to be 59.3%. For the same compound, in assay [3], the GTP binding, percent of control amounted to 78%. In assay [5], the GTP binding signal, raw median fluorescence (lower = inhibition) (MCF (arbitrary fluorescence units)) is 0.

In the case of `CC(C)(C)OC(=O)N[C@@H](Cc1ccccc1)c1nnc(S(=O)(=O)Cc2cccc(F)c2)o1`, the call in assay [1], in assay [4] and in assay [6] was inactive. Further, in assay [2], the fluorescence, percent of control (lower = inhibition) amounted to 33%. This compound gave a GTP binding, percent of control in assay [3] of 77%. Moreover, the GTP binding signal, raw median fluorescence (lower = inhibition) (MCF (arbitrary fluorescence units)) in assay [5] turned out to be 260.
